Data reported in PubChem BioAssay (NCI).
Values joined by “and” are separate entries in the source; they are usually repeats but may differ in a detail not shown here. Identical values can stand only once. Compounds without any hit were thinned out: in the full panel of roughly 83,000, 20% have a hit.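 Each cell line was grown in a 96-well plate and treated with one concentration of compound for 48 hours. Values below 10 were considered active.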 Active and inactive are the calls of the source.

What follows are compounds tested on HCC-2998 colon (assay: NCI-60 one-dose screen, 48 h (100 = growth as untreated, 0 = no growth, -100 = all killed)). Settings: 10 µM unless noted.

| SMILES | growth |
| --- | --- |
| Clc1ccc2sc(-c3ccccc3)nc2c1 | 103% (inactive) |
| COc1cc2oc3cc(=O)cc4oc(-c5ccccc5)cc(c2c2c1CCC(c1ccccc1)O2)c43 (configuration not stated) | 60.7% (inactive) |
| CC(C)(C)C1=CC(=O)C(C(C)(C)C)=CC1=O | 94.4% (inactive) and 101% (inactive) |
| Oc1ccc(O)c(-c2ccccc2)c1 | 65.6% (inactive) |
| COc1ccc(CCl)c(C)c1OC | 100% (inactive) |
| CCNC1=CC(=O)c2ncccc2C1=O | 29.8% (inactive) |
| O=C1C=CC(=O)N1Cc1ccco1 | 101% (inactive) |
| CC(C)=NOC(C)C(=O)O (configuration not stated) | 100% (inactive) |
| Cc1cc2nc3ccc(=[N+](C)C)cc-3sc2cc1N | 18.8% (inactive) |
| c1ccc2c[n+](Cc3ccc4ccccc4n3)ccc2c1 | 71.7% (inactive) |
| COc1cc([C@@H]2c3cc4c(cc3[C@H](O)[C@H]3COC(=O)[C@@H]23)OCO4)cc(OC)c1OC | -10.3% (active) and -60.9% (active) |
| NNC(=O)Nc1ccccc1 | 113% (inactive) |
| Cc1nc2c(=O)[nH]c(=S)[nH]c2[nH]c1=O | 102% (inactive) and 106% (inactive) |
| Oc1cccnc1CN1CCOCC1 | 102% (inactive) and 99.6% (inactive) |
| O=C1c2ccccc2CN1c1ccccc1 | 128% (inactive) |
| COC1C(OC(N)=O)C(O)C(Oc2ccc3c(O)c(NC(=O)c4ccc(O)c(CC=C(C)C)c4)c(=O)oc3c2C)OC1(C)C (configuration not stated) | 107% (inactive) and 96.6% (inactive) |
| C/C=C/C(=O)OCCCCCCCCCCCC | 130% (inactive) |

What follows are compounds tested on KM12 colon in the same assay as above. Settings: 10 µM unless noted.

| SMILES | growth |
| --- | --- |
| OCCCc1ccccc1 | 109% (inactive) |
| S=c1nn[nH]n1C1CCCCC1 | 110% (inactive) |
| CC1=CC(=O)C=CC1=Nc1ccc(N(C)C)cc1 | 83.4% (inactive) and 25.2% (inactive) |
| Nc1nc(=S)c2[nH]cnc2[nH]1 | 10.1% (inactive) and 11.5% (inactive) |
| O=c1[nH]c(=S)[nH]n1C(=S)n1[nH]c(=S)[nH]c1=O | 98.4% (inactive) |
| CN(C)C(=N)N=C(N)N | 100% (inactive) and 108% (inactive) |
| COc1ccc2nccc(Cl)c2c1 | 92.8% (inactive) |
| COc1ccc(CCn2cnn3c(=O)c4ccccc4nc3c2=O)cc1OC | 94.4% (inactive) and 103% (inactive) |
| N=C(N=C(N)N)N1CCOCC1 | 105% (inactive) and 100% (inactive) |
| N#CC(=S)Nc1ccc(Cl)c(Cl)c1 | 2.62% (active) |
| O=C1C(=O)c2ccccc2C(O)=C1CC=C(Cl)Cl | 48.1% (inactive) and 45.8% (inactive) |
| CCOC(=O)C1=C(C)NC(C)=C(C(=O)OCC)C1 | 96.8% (inactive) and 113% (inactive) |
| COc1ccc(CCO)cc1 | 102% (inactive) |
| COc1ccc(/C=N/Nc2nc3ccccc3s2)cc1 | 87.6% (inactive) |
| Nc1ccccc1SC1CC(=O)N(c2ccc(I)cc2)C1=O (configuration not stated) | 79.1% (inactive) |
| Clc1ccc2c(c1)N(C1CCCN(Cc3ccccc3)C1)c1ccccc1S2 (configuration not stated) | 33.7% (inactive) |
| COc1ccc([N+](=O)[O-])cc1OC | 109% (inactive) and 120% (inactive) |
| NC(=O)Cc1nc(O)cc(=O)[nH]1 | 106% (inactive) |
| N=C(N)N1CCc2ccccc2C1 | 92.6% (inactive) and 94% (inactive) |
| Clc1ccc2sc(-c3ccccc3)nc2c1 | 104% (inactive) |
| COc1cc2oc3cc(=O)cc4oc(-c5ccccc5)cc(c2c2c1CCC(c1ccccc1)O2)c43 (configuration not stated) | 74.3% (inactive) |
| CC(C)(C)C1=CC(=O)C(C(C)(C)C)=CC1=O | 110% (inactive) |
| Oc1ccc(O)c(-c2ccccc2)c1 | 40.8% (inactive) |
| COc1ccc(CCl)c(C)c1OC | 101% (inactive) |
| CCNC1=CC(=O)c2ncccc2C1=O | 48.2% (inactive) |
| O=C1C=CC(=O)N1Cc1ccco1 | 103% (inactive) |
| CC(C)=NOC(C)C(=O)O (configuration not stated) | 114% (inactive) |
| Cc1cc2nc3ccc(=[N+](C)C)cc-3sc2cc1N | 5.96% (active) and -2.21% (active) |
| c1ccc2c[n+](Cc3ccc4ccccc4n3)ccc2c1 | 76.1% (inactive) |
| COc1cc([C@@H]2c3cc4c(cc3[C@H](O)[C@H]3COC(=O)[C@@H]23)OCO4)cc(OC)c1OC | 28.4% (inactive) and -3.9% (active) |
